Data from article PMC5540273 (PLoS ONE, 2017).

Tests used:
Conditions in all cases: concentration: 1 μM, replicates: in singlicate; n = 1
CAMK4 = tested on: CAMK4
CAMKK1 = tested on: CAMKK1
CAMKK2 = tested on: CAMKK2
CASK = tested on: CASK
CDC2L1 = tested on: T1, CDC2L1
T1 construct: gene CDK11B

CDC2L2 = tested on: CDC2L2
CDC2L5 = tested on: T2, CDC2L5
T2 construct: gene CDK13

CDK11 = tested on: T3, CDK11
T3 construct: gene CDK19

CDK2 = tested on: CDK2
CDK3 = tested on: CDK3
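Further: KINOMEscan kinase panel screen.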

SMILES | %Inh (CAMK4) [%] | %Inh (CAMKK1) [%] | %Inh (CAMKK2) [%] | %Inh (CASK) [%] | %Inh (CDC2L1) [%] | %Inh (CDC2L2) [%] | %Inh (CDC2L5) [%] | %Inh (CDK11) [%] | %Inh (CDK2) [%] | %Inh (CDK3) [%]
COC(=O)c1cccc(NC(=O)NC2CCN(c3ccnc(Nc4ccc(OC)cc4)n3)C2)c1 (centres unmarked) [GSK1379746] | 0 | 0 | 0 | 2 | 0 | 32 | 0 | 76 | 5 | 9
Cn1cnc2c(N)ncnc21 [SKF-97623] | 7 | 0 | 0 | 7 | 0 | 0 | 0 | 0 | 44 | 0
Cc1ccc(NC(=O)Nc2ccccc2F)cc1-c1ccc(C(=O)Nc2ccncc2)cc1 [GSK1398477] | 5 | 15 | 31 | 17 | 8 | 10 | 0 | 12 | 0 | 24
Cc1c(Cn2c(C)c(C)n3c(=O)cc(N4CCOCC4)nc23)cccc1C(F)(F)F [GSK2328680] | 0 | 0 | 10 | 16 | 0 | 14 | 0 | 0 | 2 | 7
Cc1ccccc1Cn1ccn2c(=O)cc(N3CCOCC3)nc12 [GSK2269905] | 0 | 9 | 31 | 15 | 0 | 0 | 0 | 0 | 0 | 12
Fc1ccc(-c2nn3cccc(F)c3c2-c2ccncc2)cc1 [GW475620] | 19 | 0 | 5 | 4 | 0 | 0 | 0 | 10 | 7 | 0
O=C(Nc1n[nH]c2nc(-c3cccs3)c(Br)cc12)C1CC1 [SB-735297] | 0 | 0 | 0 | 13 | 1 | 12 | 24 | 0 | 77 | 26
Cc1c(Cn2c3ccccc3n3c(=O)cc(N4CCOCC4)nc23)cccc1C(F)(F)F [GSK2306394] | 8 | 69 | 5 | 0 | 100 | 0 | 0 | 0 | 0 | 0
O=C(Nc1n[nH]c2nc(-c3ccco3)c(Br)cc12)C1CCN(Cc2ccccc2)C1.O=C(O)[C@H](O)[C@@H](O)C(=O)O (centres unmarked) [SB-742034] | 0 | 20 | 25 | 40 | 20 | 36 | 44 | 0 | 13 | 0
Cc1ccccc1-c1cc(-c2c[nH]nc2-c2ccccn2)ccn1 [GW680061] | 0 | 0 | 0 | 25 | 0 | 9 | 0 | 2 | 0 | 17
CC[C@@H]1CO[C@H](C(=O)Nc2ccccc2)CN1c1cc(-c2ccc3c(N)n[nH]c3c2)nc(NC)n1 [GSK2376236] | 0 | 5 | 22 | 8 | 8 | 14 | 0 | 12 | 0 | 9
Cc1cnc(N)c(/C=C/c2cncc(C(=O)NCCc3ccc(Cl)cc3Cl)c2)c1.Cl [GSK190937] | 0 | 7 | 20 | 7 | 0 | 17 | 0 | 92.8 | 0 | 6
Nc1cccc(-c2ccc3c(N)n[nH]c3c2)n1 [GSK2192730] | 0 | 27 | 22 | 14 | 0 | 22 | 0 | 3 | 0 | 7
COc1cccc(C2=C(Nc3cc(Cl)c(O)c(Cl)c3)C(=O)NC2=O)c1 [SB-390767] | 0 | 11 | 0 | 32 | 0 | 0 | 0 | 0 | 0 | 18
CC(=O)c1c(C)c2cnc(Nc3ccn(C)n3)nc2n(C2CCCC2)c1=O | 0 | 7 | 13 | 12 | 0 | 100 | 0 | 2 | 3 | 0
CCc1ccc(-c2ccc3c(c2)-c2n[nH]cc2S(=O)(=O)N3C)cc1 | 11 | 10 | 6 | 29 | 0 | 0 | 0 | 7 | 26 | 0
NS(=O)(=O)c1cccc(N/C=C2\C(=O)Nc3ccc(S(=O)(=O)Cc4c(Cl)cccc4Cl)cc32)c1 [GSK398099] | 0 | 72 | 60 | 27 | 0 | 9 | 0 | 0 | 0 | 24
